Laboratory results taken from PubChem BioAssay AID1159580 (chemical genetic matrix, 2015).
“And” between values parts separate entries of the source, which are not always exact repeats. Equal values may be shown once. Screen size: about 5,500 compounds; about 2,000 (36%) were called active. Roughly 18% stayed inconclusive and do not appear here. Cut-off read from the data, not from the text of the source: active = normalized growth mostly below about 0.91 (no sharp cut-off); inconclusive = no clear call, values can overlap the other calls; inactive = mostly above about 0.92. This is one part of the list.

Test: chemical genetic growth profiling, strain panel (AID 1159580);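 note: tested at 20 µM; growth read once vehicle control cultures reached saturation at 30 °C; 1 = growth at the plate median or of vehicle wells; lower values mean less growth of the strain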
Details: S. cerevisiae deletion strains, growth OD

Measured: normalized growth

NCC1CCC(C(=O)O)CC1 (stereo not drawn)
inactive: locus YAL021C, strain ccr4, active compounds read low 1 | locus YAL026C, strain drs2, active compounds read low 0.998 | locus YAL030W, strain snc1, active compounds read low 1 | locus YBL061C, strain skt5, active compounds read low 0.979 | locus YBR009C, strain hhf1, active compounds read low 0.992 | locus YBR021W, strain FUR4, active compounds read low 0.988 | locus YBR023C, strain chs3, active compounds read low 0.992 | locus YBR171W, strain sec66, active compounds read low 0.986 | locus YBR229C, strain ROT2, active compounds read low 1 | locus YBR231C, strain swc5, active compounds read low 0.988 | locus YBR279W, strain paf1, active compounds read low 1.01 | locus YCL011C, strain gbp2, active compounds read low 1 | locus YCL016C, strain dcc1, active compounds read low 0.993 | locus YCL029C, strain bik1, active compounds read low 0.982 | locus YCL061C, strain MRC1, active compounds read low 0.999 | locus YCL069W, strain vba3, active compounds read low 0.991 | locus YCR088W, strain abp1, active compounds read low 0.989 | locus YDL005C, strain med2, active compounds read low 0.974 | locus YDL035C, strain GPR1, active compounds read low 0.985 | locus YDL040C, strain nat1, active compounds read low 0.972 | locus YDL074C, strain BRE1, active compounds read low 1.04 | locus YDL101C, strain DUN1, active compounds read low 0.996 | locus YDL134C, strain PPH21, active compounds read low 0.985 | locus YDL185W, strain tfp1, active compounds read low 0.965 | locus YDL192W, strain arf1, active compounds read low 0.994 | locus YDR001C, strain nth1, active compounds read low 0.987 | locus YDR069C, strain doa4, active compounds read low 0.984 | locus YDR101C, strain arx1, active compounds read low 1 | locus YDR137W, strain rgp1, active compounds read low 1 | locus YDR150W, strain NUM1, active compounds read low 0.986 | locus YDR159W, strain sac3, active compounds read low 0.974 | locus YDR162C, strain NBP2, active compounds read low 0.973 | locus YDR195W, strain ref2 0.956 | locus YDR297W, strain sur2, active compounds read low 0.973 | locus YDR318W, strain mcm21, active compounds read low 0.978 | locus YDR334W, strain swr1, active compounds read low 1.01 | locus YDR335W, strain msn5, active compounds read low 1 | locus YDR388W, active compounds read low 0.999 | locus YDR392W, strain spt3, active compounds read low 1 | locus YDR502C, strain sam2, active compounds read low 0.996 | locus YEL003W, strain gim4, active compounds read low 0.995 | locus YEL037C, strain rad23, active compounds read low 0.991 | locus YEL061C, strain CIN8 (second series), active compounds read low 1 | locus YEL061C, strain CIN8, active compounds read low 1 | locus YER015W, strain faa2, active compounds read low 0.987 | locus YER016W, strain bim1, active compounds read low 0.971 | locus YER110C, active compounds read low 0.988 | locus YER111C, strain swi4, active compounds read low 0.978 | locus YER155C, strain BEM2 (second series), active compounds read low 0.974 | locus YER155C, strain BEM2, active compounds read low 0.995 | locus YER167W, strain BCK2, active compounds read low 0.997 | locus YFR010W, strain ubp6, active compounds read low 0.99 | locus YGL078C, strain dbp3, active compounds read low 0.998 | locus YGL086W, strain mad1, active compounds read low 1 | locus YGL173C, strain kem1, active compounds read low 0.974 | locus YGL227W, strain vid30, active compounds read low 0.998 | locus YGL240W, strain doc1, active compounds read low 0.999 | locus YGL248W, strain PDE1, active compounds read low 1.01 | locus YGL253W, strain hxk2, active compounds read low 0.977 | locus YGR078C, strain PAC10, active compounds read low 1.04 | locus YGR135W, strain pre9, active compounds read low 0.96 | locus YGR252W, strain gcn5, active compounds read low 1.02 | locus YHR013C, strain ard1, active compounds read low 0.979 | locus YHR027C, strain rpn1, active compounds read low 0.996 | locus YHR030C, strain SLT2, active compounds read low 0.98 and 1.04 | locus YHR079C, strain IRE1 (second series), active compounds read low 0.985 | locus YHR079C, strain IRE1, active compounds read low 1.06 | locus YHR094C, strain hxt1, active compounds read low 0.999 | locus YHR129C, strain ARP1, active compounds read low 0.986 | locus YHR142W, strain chs7, active compounds read low 0.994 | locus YHR200W, strain rpn10, active compounds read low 0.973 | locus YIL066C, strain RNR3, active compounds read low 1 | locus YIL073C, strain SPO22, active compounds read low 0.909 | locus YIL125W, strain kgd1, active compounds read low 0.995 | locus YIR030C, strain dcg1, active compounds read low 0.987 | locus YJL092W, strain hpr5, active compounds read low 0.986 | locus YJL095W, strain BCK1 (second series), active compounds read low 0.986 | locus YJL095W, strain BCK1, active compounds read low 1.04 and 1.01 | locus YJL115W, strain asf1, active compounds read low 0.98 | locus YJL129C, strain trk1, active compounds read low 0.997 | locus YJL134W, strain LCB3, active compounds read low 0.997 | locus YJL154C, strain vps35, active compounds read low 0.988 | locus YJL164C, strain tpk1, active compounds read low 0.985 | locus YJL166W, strain qcr8, active compounds read low 0.983 | locus YJL168C, strain set2, active compounds read low 0.999 | locus YJL187C, strain SWE1 (second series), active compounds read low 1.02 | locus YJR043C, strain POL32, active compounds read low 1 | locus YJR066W, strain TOR1, active compounds read low 0.98
